A selection: hits, their analogues and other compounds. The true share with any hit is near 21%.
TDP1 cell noCPT: qHTS for Inhibitors of human tyrosyl-DNA phosphodiesterase 1 (TDP1): qHTS in cells in absence of CPT; DT40 Tdp1-/- hTDP1 cells, no CPT, ATP luminescence, 48 h; Potency, µM (titrated, usually from 46.2 µM), for inactives: at the top dose activity change, negative = growth inhibition, actives largely listed as inhibitors; hit rate 15% among 420,000; AID 686978, 2013; further: potency means the concentration at half of the fitted maximal effect; on the % scale 0 is the no-effect control and ±100 the full control effect; nearly all actives have a fitted effect of over 55% in size
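Readout: luminescence from CellTiter-Glo after 30 min in the dark at RT. Cells: DT40 Tdp1-/- with stable hTDP1, 400/well. Exposure: compounds alone, ≥48 hr, 37 °C.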
D3 ag: activates the human D3 dopamine receptor; D3R DiscoveRx beta-arrestin cells, luminescence, 90 min; max activation, %; hit rate 0.58% among 410,000; in the data active means max activation above about 30%; further: 0% is about no effect
Target sequence (P35462 whole entry, looked up): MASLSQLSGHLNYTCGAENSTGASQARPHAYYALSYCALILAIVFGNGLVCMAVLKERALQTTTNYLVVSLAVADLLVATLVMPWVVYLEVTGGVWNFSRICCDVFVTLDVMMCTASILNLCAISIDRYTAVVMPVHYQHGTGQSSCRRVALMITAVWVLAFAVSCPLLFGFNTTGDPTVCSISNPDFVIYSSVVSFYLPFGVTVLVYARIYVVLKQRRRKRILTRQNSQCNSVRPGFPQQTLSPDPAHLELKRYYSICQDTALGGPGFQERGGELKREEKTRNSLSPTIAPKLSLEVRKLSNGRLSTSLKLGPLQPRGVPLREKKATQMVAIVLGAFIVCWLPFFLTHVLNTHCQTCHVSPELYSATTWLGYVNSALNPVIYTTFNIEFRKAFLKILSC
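Agonist-mode cell screen: cells plated at 1500/well and incubated overnight at 37 °C, then exposed to library compounds for 90 min at 37 °C. Detection reagent was added for 30–60 min at room temperature, and luminescence was read.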
TDP1 cell CPT: DT40-hTDP1 cell growth loss with CPT. chicken DT40 Tdp1-/-;hTDP1 cells + 20 nM CPT, ATP luminescence, 48 h. Potency, µM (highest dose often 46.2 µM), for inactives: at the top dose activity change, negative = growth inhibition, hits mostly inhibitors. hit rate 12% among 420,000. AID 686979; further: potency means the concentration at half of the fitted maximal effect; on the % scale 0 is the no-effect control and ±100 the full control effect; nearly all actives have a fitted effect of over 55% in size
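Chicken DT40 Tdp1-/- cells stably complemented with human TDP1 were seeded at 400 cells/well in medium containing 20 nM camptothecin, exposed to pin-transferred compounds, and grown at 37 °C for at least 48 hr. Viability was read as ATP luminescence.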
DRD3 antagonist: blocks the human D3 dopamine receptor; D3R cells, DiscoveRx beta-arrestin luminescence, antagonist mode; active compounds read low; max response, negative = inhibition, %; hit rate 2.5% among 360,000; AID 652054; in the data active means max response below about -50%; inconclusive means no clear call, values can overlap the other calls; further: on the % scale 0 is the no-effect control and ±100 the full control effect
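Cells expressing the human receptor were seeded at 1500 cells/well, incubated overnight at 37 degrees C in 5% CO2, then exposed to library compounds with dopamine controls for 90 minutes at 37 degrees C before luminescent detection.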
ClpP mod: qHTS Assay for Activators of ClpP | Potency, µM (titrated, usually from 57.5 µM), inactives show at the top dose activity change, negative = active | purified B. subtilis ClpP, FRET peptide cleavage, 20 min | hit rate 1.9% among 340,000 | AID 651965, 2013 | ATP-dependent Clp protease proteolytic subunit (Bacillus subtilis (strain 168)), P80244; active means well fitted falling curve with a large enough effect; inconclusive means small, poorly fitted or top-dose-only effect; inactive means no such curve, though single readings can be large or run the other way; further: potency means the concentration at half of the fitted maximal effect; the source files actives as falling curves though it sought activators and does not explain the sign; nearly all actives have a fitted effect of over 65% in size
Target sequence (P80244 whole entry, looked up): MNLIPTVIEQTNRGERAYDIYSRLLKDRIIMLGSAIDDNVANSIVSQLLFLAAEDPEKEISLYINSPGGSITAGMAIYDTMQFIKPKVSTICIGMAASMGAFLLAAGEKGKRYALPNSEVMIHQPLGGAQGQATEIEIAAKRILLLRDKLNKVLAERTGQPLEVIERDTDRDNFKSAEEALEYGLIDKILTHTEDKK
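Buffer: 100 mM Tris/HCl pH8, 100 mM KCl, 0.05% low protease BSA, 2.5% glycerol, 0.01% Tween-20. ClpP 10 microg/mL final; 20 min RT; delta FRET normalized to ADEP and DMSO controls.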
IL1B secr inh: inflammasome signaling inhibition, IL-1 beta readout; activity change, % at 57.5 µM; hit rate 4.7% among 360,000; THP-1 LPS/ATP IL-1B secretion, AlphaLISA, 16 h; active compounds read low; in the data active means activity change below about -50%; inconclusive means mostly about -30% to -49%; further: on the % scale 0 is the no-effect control and ±100 the full control effect
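Secreted IL-1B measured by AlphaLISA bead assay after 16 h compound exposure of THP-1 cells; compounds (final up to 57.5 uM) added 1 h before LPS (250 ng/mL) and ATP (1.25 mM) stimulation; lower signal means less secretion.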
* hit, by the source's call; ? = inconclusive; / = no result given; ! = a repeat was not active; [ ] = dose if it differs, or a comment. Unless noted, the call rests on the fitted dose curve; in most records, active means well fitted inhibition curve with a large enough effect; inconclusive means small, poorly fitted or top-dose-only effect; inactive means flat fitted curve, though single readings scatter.

SMILES | TDP1 cell noCPT | D3 ag | TDP1 cell CPT | DRD3 antagonist | ClpP mod | IL1B secr inh
CCCCC[C@@H](C)N1C[C@@H](COCc2ccccc2)Oc2cc(N3CCC[C@H]3COC)ccc2S1(=O)=O | 18µM* | -4 | ? | 6 | -11% | 39
O=C(CSc1nc2ccccc2c(=O)n1-c1ccc(F)cc1)Nc1ccc(Cl)c(S(=O)(=O)N2CCOCC2)c1 | 16µM* | 0 | ? | -7 | -15% | -1
COc1ccccc1N(C)S(=O)(=O)c1ccc(C(=O)Nc2ncc(C)s2)cc1 | ? | -10 | ? | -11 | -2% | -8
COc1cc(CC(=O)OCC(=O)NC(C)c2ccccc2)cc(OC)c1OC (stereo not drawn) | -4% | 3 | -15% | 0 | -2% | 10
Oc1ccccc1C1=NOC(O)(C(F)F)C1 (stereo not drawn) | -5% | -3 | -8% | -66* | -2% | 31
O=[N+]([O-])c1ccc(O)c(C2=NNC(c3ccccc3F)C2)c1 (stereo not drawn) | 16µM* | -47 | 23µM* | -121* | / | -58*
O=C(Nc1ccc(S(=O)(=O)Nc2nccs2)cc1)c1cc(-c2ccccn2)nc2ccccc12 | 8% | -3 | 16% | ? | / | -4
CCc1ccc(CNc2ncc(-c3cccc(OC)c3)n2C)cc1 | 4.1µM* | -22 | 4.1µM* | / | 4% | /
O=C(NCC1CC1(Cl)Cl)Nc1ccc(Cl)c(Cl)c1 (stereo not drawn) | ? | -4 | ? | 3 | / | -95*
COc1ccc(CNc2oc(-c3ccc(COc4ccccc4C)o3)nc2C#N)cc1 | ? | 6 | ? | / | 4% | /
CC(=O)C[n+]1cccc(Br)c1 | 0% | / | 6% | / | 0% | /
O=C1c2ccccc2C(=O)N1CCCCN(C(=O)c1cc([N+](=O)[O-])ccc1Cl)c1ccc(Cl)cc1 | ? | 2 | ? | 11 | -2% | -7
Cc1ccc2sc(NNC(=O)C3COc4ccccc4O3)nc2c1C (stereo not drawn) | ? | 0 | 26µM* | -1 | -3% | -11
CN1C(CSCC(F)(F)F)Nc2cc(Cl)c(S(N)(=O)=O)cc2S1(=O)=O (stereo not drawn) | ? | 10 | ? | / | / | /
CC(=O)N1CCc2cc(Br)cc(S(=O)(=O)N3CCC(C(=O)Nc4cccc(C)c4C)CC3)c21 | -23% | 9 | -1% | / | -2% | /
CCOC(=O)c1cc2c(ccn2-c2ccc(F)cc2)n1CC(=O)N(CC)CC | 23µM* | 0 | ? | -2 | 4% | ?
CCN(C(=O)COC(=O)c1nccnc1N)c1cccc2ccccc12 | -21% | -5 | -2% | 1 | 0% | 11
Cc1nnc2c(NC3CCCCC3)nc3ccccc3n12 | ? | 1 | -16% | 1 | 5% | 43
O=C(CCN1CCN(C(c2ccccc2)c2ccccc2)CC1)N/N=C/c1ccc(O)cc1 | ? | -13 | ? | ? | -11% | -12
CC(C)CNC(=O)c1ccccc1-c1ccccc1C(=O)O | -16% | -4 | 17% | 2 | 0% | -16
COCCNc1cc(-c2ccccc2CN(C)C)ncn1 | 16% | / | 5% | / | / | /
CC(=O)c1c(C(C)=O)c(C)n(-c2ccc(C)c(NC(=O)c3ccccc3Cl)c2)c1C | ? | 4 | ? | 1 | -2% | -3
Oc1ccccc1C=NCc1ccccc1 | ? | -6 | 5% | / | / | /
O=C(Nc1ccc(O)c2c(=O)cc(-c3cccc(Cl)c3)oc12)c1ccccc1Cl | 21µM* | 4 | ? | 24 | 2% | -8
O=C(O)CN1C(=O)C2(OCCO2)c2cc(Br)ccc21 | 4% | 16 | 10% | 17 | -5% | 21
SMILES | TDP1 cell noCPT | D3 ag | TDP1 cell CPT | DRD3 antagonist | ClpP mod | IL1B secr inh
CCOC(=O)CN(c1cc([N+](=O)[O-])ccc1OC)S(C)(=O)=O | -2% | 4 | 1% | 2 | / | -60*
O=C(c1c(F)cccc1F)N(Cc1ccccc1)Cc1ccccc1 | 12µM* | 9 | 12µM* | -8 | / | ?
CN(C)CCSc1nc(-c2ccccc2)nc2c1CCCC2 | 16µM* | -28 | 12µM* | -2 | 16µM* | -71*
O=C(NC1CCCCC1)C(c1ccc(C(F)(F)F)cc1)n1c(=O)c(-c2cc3ccccc3[nH]2)nc2ccccc21 (stereo not drawn) | ? | 10 | 15µM* | 30 | 32% | 70
N#C/C(=C\c1coc2ccccc2c1=O)C(N)=S | 15µM* | -4 | ? | -16 | / | 4
Cc1ccc(OCc2nc(C#N)c(N3CCCCC3)o2)cc1 | -3% | -8 | 7% | -19 | / | ?
Cc1ccc(S(=O)(=O)N=S(CC2CC2(Cl)Cl)CC2CC2(Cl)Cl)cc1 (stereo not drawn) | 26µM* | -8 | 23µM* | -13 | -3% | -5
CCc1ccc(NC(=O)CSc2nc(=O)n(CCCN3CCOCC3)c3c2CCCC3)cc1 | -22% | 9 | -19% | 19 | -3% | ?
Cc1cccc(N2CCN(S(=O)(=O)c3c(C)[nH]c(C)c3C(=O)N3CCCC3)CC2C)c1 (stereo not drawn) | -7% | 4 | -27% | -14 | 0% | -9
COc1ccc(NC(=O)N(C)C[C@H]2Oc3c(NC(=O)C4CCCCC4)cccc3C(=O)N([C@H](C)CO)C[C@@H]2C)cc1 | -15% | -5 | 1% | -5 | 0% | 18
Cc1cccc(OCCCCn2c(C3CC(=O)N(c4ccc(C)cc4C)C3)nc3ccccc32)c1 (stereo not drawn) | ? | -4 | ? | / | -29% | /
Cc1ccc(NC(=O)CNc2cccc(S(=O)(=O)N3CCCC3)c2)cc1F | ? | -1 | -20% | 9 | 2% | -67*
CCc1ccc(N(CC)C(=O)c2ccc3c(=O)n4c(nc3c2)CCCCC4)cc1 | 16µM* | 2 | ? | / | -1% | /
COc1ccc(NC(=O)CN2CCN(CC(=O)Nc3ccc(F)cc3F)CC2)cc1 | ? | 3 | -3% | 4 | / | -12
O=C(CN1C(=O)COc2ccc(S(=O)(=O)N3CCCC3)cc21)N1CCN(c2ccc(F)cc2)CC1 | / | -4 | / | / | -3% | /
CN1/C(=C\C(=S)Nc2ccccc2)C(C)(C)c2ccccc21 | 2.1µM* | -4 | 10µM* | 1 | / | ?
Cc1onc(-c2c(F)cccc2Cl)c1C(=O)NCc1ccc2c(c1)OCO2 | 5% | 7 | -4% | 3 | 28µM* | 6
COc1ccc(C)cc1NC(=S)NC(C)c1ccc(OC)c(OC)c1 (stereo not drawn) | ? | -3 | ? | -8 | 2% | -26

Source: PubChem (National Center for Advancing Translational Sciences (NCATS))
